Potency and outcome data for eleven molecules are collected here from PubChem BioAssay (Tox21).

A short description of experiment [1]: qHTS assay for small molecule agonists of the p53 signaling pathway (AID 651631; calls by dose curve; also: nearly all actives have a fitted effect of over 15% in size). Summed up:
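Agonist mode screen using a stably integrated beta-lactamase gene under p53 response elements in HCT-116 cells. Compound exposure lasts 16 h at 37 °C; fluorescence intensity is measured following 2 h FRET substrate loading.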

Experiment [2] is described as follows: qHTS assay for small molecules that induce genotoxicity in human embryonic kidney cells expressing luciferase-tagged ATAD5 (AID 651632). Also: nearly all actives have a fitted effect of over 15% in size. A digest of the protocol: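 ATAD5-luc HEK293T, 2,000 cells/well; cpd or DMSO pin-transferred; 16 hr, 37C/5% CO2; Amplite 30 min RT; luminescence.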
For orientation: Quantitative high-throughput screening tests each substance at several concentrations.

Experiment [3] can be described thus: qHTS assay for small molecule agonists of the p53 signaling pathway - cell viability (AID 651633; calls by dose curve;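 also: p53RE-bla HCT reporter cells with a stable beta-lactamase p53 reporter; series mostly up to about 83 µM; nearly all actives have a fitted effect of over 30% in size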). Summed up:
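p53RE-bla cells, seeded at 4,000 per well and rested 5 h at 37 C/5% CO2, received compounds in DMSO for 16 h at 37 C. CellTiter-Glo was then added, and luminescence was read after 30 min at room temperature to gauge cytotoxicity.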

Experiment [4] can be described thus: qHTS assay for small molecules that induce genotoxicity in human embryonic kidney cells expressing luciferase-tagged ATAD5 - cell viability (AID 651634; calls by dose curve; also: nearly all actives have a fitted effect of over 25% in size; also: potency is read from the fitted curve at half-maximal effect). A digest of the protocol:
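Fluorescence from CellTiter-Fluor, reporting protease activity within live cells, served as the viability read-out. HEK293T cells carrying luciferase-tagged ATAD5 had been treated with compound for 15.5 hr at 37C.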

Experiment [5] can be described thus: qHTS assay to test for compound auto fluorescence at 590 nm (red) in HepG2 cells (AID 720674). A digest of the protocol:
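Intrinsic compound fluorescence in the red window (Ex/Em 540/590 nm) is measured in attached HepG2 cells exposed for 1 hr, DMSO vehicle as baseline, benchmarked to Rose Bengal sodium.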

Experiment [6] can be described thus: qHTS assay to test for compound auto fluorescence at 535 nm (green) in HepG2 cells (AID 720675).
The nature of experiment [7]: qHTS assay to test for compound auto fluorescence at 460 nm (blue) in HEK293 cells (AID 720678). A digest of the protocol: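 HEK293, 2,000 cells/well, 10% dialyzed FBS; attach 4-5 hr 37C; pin compound or DMSO; o/n 37C/5% CO2; fluorescence 405/460 nm; triamterene-equivalent units.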
A short description of experiment [8]: qHTS assay to test for compound auto fluorescence at 590 nm (red) in HEK293 cells (AID 720679). Summed up:
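Intensity at 540nm excitation and 590nm emission is reported as Rose Bengal sodium-equivalent autofluorescence. Measurements followed overnight exposure (37C, 5% CO2) of HEK293 cells, 2,000 per well, to 23 nL compound.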

The nature of experiment [9]: qHTS assay to test for compound auto fluorescence at 535 nm (green) in HEK293 cells (AID 720680).
A short description of experiment [10]: qHTS assay to test for compound auto fluorescence at 460 nm (blue) in HEK293 cell free culture (AID 720681). A digest of the protocol: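 Test compounds were pinned into cell-free culture medium (DMEM with 10% FBS) and fluorescence was read directly at Ex/Em 405/460 nm. Signals were expressed as fluorescence equivalents of triamterene, with DMSO vehicle as control.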

Experiment [11] in a line: qHTS assay to test for compound auto fluorescence at 535 nm (green) in HEK293 cell free culture (AID 720682). A digest of the protocol:
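No cells present: wells hold DMEM supplemented with 10% FBS, into which compound or vehicle is pinned. Green emission is then recorded (485 nm excitation, 535 nm emission) and scaled to fluorescein.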

Experiment [12] can be described thus: qHTS assay to test for compound auto fluorescence at 590 nm (red) in HepG2 cell free culture (AID 720684). Summed up: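 Red fluorescence (540 nm excitation, 590 nm emission) was measured after compound transfer into cell-free MEM supplemented with 10% FBS. Values are equivalencies against Rose Bengal sodium.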
A short description of experiment [13]: qHTS assay to test for compound auto fluorescence at 460 nm (blue) in HepG2 cell free culture (AID 720685). Summed up:
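Compound (23 nL) or DMSO pinned into cell-free MEM with 10% FBS; blue fluorescence read at 405/460 nm excitation/emission, expressed as auto-fluorescence equivalency to triamterene.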

Experiment [14] in a line: qHTS assay to test for compound auto fluorescence at 535 nm (green) in HepG2 cell free culture (AID 720686).
Experiment [15] can be described thus: qHTS assay to test for compound auto fluorescence at 460 nm (blue) in HepG2 cells (AID 720687). A digest of the protocol:
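Cells (2,000/well in MEM with 10% FBS) attached overnight at 37 C, then were exposed to compound or DMSO for 1 hr at 37 C, 5% CO2. Fluorescence read at Ex/Em 405/460 nm, expressed as triamterene-equivalent signal.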

Experiment [16] in a line: qHTS assay for small molecule disruptors of the mitochondrial membrane potential - cell viability (AID 720634; calls by dose curve;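 also: human HepG2 liver cancer cells; series mostly up to about 83 µM; nearly all actives have a fitted effect of over 20% in size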). Summed up:
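Cells: HepG2, 2,000/well, attached overnight. Compound 1 hr, 37 C/5% CO2. +m-MPI dye, +CellTiter-Glo 30 min RT. Readout: luminescence (ATP).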

A short description of experiment [17]: qHTS assay for small molecule disruptors of the mitochondrial membrane potential (AID 720635). Also: potency is read from the fitted curve at half-maximal effect. Summed up: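 HepG2 cells (2,000/well) attached overnight at 37C, then took compound for 1 hr at 37C, 5% CO2. Mito-MPS dye was added for 30 min; fluorescence was read at 490/535 nm (monomers) and 540/590 nm (aggregates).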
Experiment [18] is described as follows: qHTS assay to test for compound auto fluorescence at 590 nm (red) in HEK293 cell free culture (AID 720683). Summed up:
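Tox21 10K library compounds were pinned into cell-free DMEM with 10% FBS and fluorescence was read at excitation 540 nm. Activity is expressed as Rose Bengal sodium equivalency.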

For experiment [19], the target named is Glucocorticoid receptor (Homo sapiens) (UniProt P04150). Put plainly: qHTS assay to identify small molecule agonists of the glucocorticoid receptor (GR) signaling pathway (AID 720691; active = well fitted activation curve with a large enough effect in the signal ratio in the repeat runs, not every such curve was filed as active; the % refers to the signal ratio). Summed up: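 Fluorescence intensity from LiveBLAzer B/G FRET substrate (2 h, room temperature) reports beta-lactamase expression driven by the glucocorticoid response element in GR-bla HeLa cells after 18 h compound exposure at 37 C.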
Glucocorticoid receptor (Homo sapiens), sequence (P04150 whole entry, looked up): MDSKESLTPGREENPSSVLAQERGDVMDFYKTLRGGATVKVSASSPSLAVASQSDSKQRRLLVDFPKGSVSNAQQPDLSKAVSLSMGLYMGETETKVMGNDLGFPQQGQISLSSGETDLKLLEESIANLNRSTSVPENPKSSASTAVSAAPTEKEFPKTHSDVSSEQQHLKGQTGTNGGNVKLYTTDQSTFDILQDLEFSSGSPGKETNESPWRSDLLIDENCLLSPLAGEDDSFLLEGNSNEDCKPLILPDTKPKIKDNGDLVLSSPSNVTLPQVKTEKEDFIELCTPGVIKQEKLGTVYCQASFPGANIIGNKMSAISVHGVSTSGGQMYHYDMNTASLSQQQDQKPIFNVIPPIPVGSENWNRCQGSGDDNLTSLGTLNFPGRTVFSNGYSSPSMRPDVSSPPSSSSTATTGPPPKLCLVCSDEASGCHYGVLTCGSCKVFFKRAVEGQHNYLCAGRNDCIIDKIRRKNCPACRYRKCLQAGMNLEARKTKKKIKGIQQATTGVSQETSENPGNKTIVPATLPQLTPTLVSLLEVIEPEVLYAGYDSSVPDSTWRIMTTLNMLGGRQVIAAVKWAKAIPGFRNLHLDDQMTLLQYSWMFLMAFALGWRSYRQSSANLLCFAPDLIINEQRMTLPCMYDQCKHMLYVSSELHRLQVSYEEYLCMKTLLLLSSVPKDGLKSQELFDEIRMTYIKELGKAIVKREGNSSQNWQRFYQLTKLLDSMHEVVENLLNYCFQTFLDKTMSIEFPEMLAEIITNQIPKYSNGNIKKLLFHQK

For experiment [20] the target is unchanged. Put plainly: qHTS assay to identify small molecule antagonists of the glucocorticoid receptor (GR) signaling pathway (AID 720692; active = well fitted inhibition curve with a large enough effect in the signal ratio in the repeat runs, not every such curve was filed as active; the % refers to the signal ratio). Summed up:
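HeLa GR-bla cells; cmpd + dex 5 nM final, 18 h 37 C; LiveBLAzer B/G FRET substrate 2 h RT; fluorescence intensity read. Antagonist mode, qHTS.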

Unmarked numbers belong to inactive results. Inconclusive results are not listed. Active and inactive are the calls of the source. Unless noted, calls follow the shape of the dose curve; as a rule, active = well fitted curve in the direction sought with a large enough effect in the repeat runs; inconclusive = weak or mixed curves; inactive = no such curve, though single readings can be large; an effect the other way counts as inactive or inconclusive.

As to `CCC(C)=O`, the Potency result in experiment [1], in [2], in experiment [3], in [4], in experiment [7] and in experiment [10] was “inactive” each time. Further, the Potency result in experiment [13] and in experiment [15] was “inactive” in each case. For the same molecule, the result in experiment [5], in [6], in experiment [8], in [9], in experiment [11] and in experiment [12] was inactive. In [14], the molecule was classed as inactive.

With `CC1CC(O)CC(C)(C)C1` (stereo not given), the Potency result in [1], in [2], in [4], in [16], in experiment [17] and in experiment [7] was “inactive” each time. Besides, the Potency entry in [10], in experiment [13], in experiment [15], in experiment [19] and in experiment [20] was “inactive” each time. Besides, the result in experiment [5], in experiment [9], in [11], in [18], in experiment [12] and in [14] was inactive.

Turning to `NCC1CCCC(CN)C1` (stereo not given), the Potency entry in experiment [1], in experiment [2], in [4], in experiment [16], in experiment [17] and in [7] was “inactive” throughout. The Potency result in experiment [10], in experiment [13], in experiment [15], in experiment [19] and in [20] was “inactive” throughout. Further, the call in experiment [5], in [6], in experiment [8], in experiment [9], in experiment [11] and in [18] was inactive. The molecule was classed as inactive in [12] and in [14].

Take `CNC(=S)NC`: the Potency result in experiment [1], in experiment [2], in [3], in experiment [4], in experiment [16] and in experiment [7] was “inactive” throughout. For the same molecule, the Potency entry in [10], in experiment [13], in experiment [15] and in experiment [19] was “inactive” in each case. The molecule was called inactive in experiment [5], in [6], in experiment [9], in experiment [11], in experiment [18] and in [14].

As for `CC(C)(CCl)c1ccccc1`, the Potency result in experiment [1], in experiment [2], in experiment [3], in experiment [4], in experiment [16] and in [7] was “inactive” in each case. For the same molecule, the Potency entry in [10], in [13] and in experiment [15] was “inactive” each time. In addition, the molecule was called inactive in experiment [5], in experiment [8], in experiment [9], in [11], in [18] and in experiment [12]. Further, the molecule was classed as inactive in experiment [14].

Consider `O=[N+]([O-])c1cccc(S(=O)(=O)NCCNS(=O)(=O)c2cccc([N+](=O)[O-])c2)c1`, for which the Potency entry in [1], in experiment [2], in experiment [3], in [4], in [7] and in experiment [13] was “inactive” throughout. For the same molecule, the Potency result in [15], in experiment [19] and in [20] was “inactive” throughout. For the same molecule, in [17], the Potency was 11.9 µM (active). For the same molecule, the call in experiment [5], in [8], in [9], in experiment [11], in [18] and in experiment [12] was inactive. Moreover, the call in experiment [14] was inactive.

Turning to `CC(C)C(=O)O`, the Potency result in [1], in experiment [2], in experiment [3], in experiment [4], in experiment [7] and in [10] was “inactive” throughout. In addition, the Potency result in [13], in [15], in experiment [19] and in [20] was “inactive” each time. The call in experiment [5], in experiment [6], in experiment [8], in experiment [11], in experiment [18] and in experiment [12] was inactive. Further, the outcome in experiment [14] was inactive.

`COc1ccc(CCC(=O)c2c(O)cc(O[C@@H]3O[C@H](CO)[C@@H](O)[C@H](O)[C@H]3O[C@@H]3O[C@@H](C)[C@H](O)[C@@H](O)[C@H]3O)cc2O)cc1O`: the Potency result in experiment [1], in experiment [2], in experiment [4], in experiment [16], in experiment [17] and in experiment [7] was “inactive” each time. Also, the Potency entry in experiment [10], in experiment [13] and in [15] was “inactive” in each case. Besides, the outcome in experiment [5], in [6], in experiment [8], in experiment [9], in experiment [11] and in experiment [18] was inactive. In addition, the outcome in [12] and in [14] was inactive.

With `c1ccc(COCc2ccccc2)cc1`, the Potency entry in experiment [1], in experiment [2], in [4], in experiment [16], in [17] and in experiment [7] was “inactive” throughout. Further, the Potency result in experiment [10], in [13], in experiment [15], in [19] and in experiment [20] was “inactive” in each case. The result in experiment [5], in [6], in experiment [8], in experiment [9], in [11] and in experiment [18] was inactive. In addition, the call in experiment [12] and in experiment [14] was inactive.

For the molecule `CCC(C)(C)C1CCC(O)CC1` (stereo not given), the Potency entry in experiment [1], in [2], in experiment [3], in experiment [4], in [7] and in experiment [10] was “inactive” in each case. In addition, the Potency entry in [13] and in [15] was “inactive” in each case. Further, the outcome in experiment [5], in experiment [6], in [8], in [9], in experiment [11] and in experiment [18] was inactive. For the same molecule, the result in experiment [12] and in experiment [14] was inactive.

Turning to `COc1ccccc1N=Nc1c(S(=O)(=O)O)cc2cc(S(=O)(=O)O)cc(NC(C)=O)c2c1O`, the Potency result in experiment [1], in experiment [2], in experiment [3], in experiment [16], in experiment [7] and in experiment [10] was “inactive” each time. Besides, the Potency result in [13], in [15] and in experiment [20] was “inactive” each time. Besides, in experiment [4], the Potency is 28.8 µM (active). Further, the result in [5], in [6], in [9], in [11], in [18] and in [14] was inactive.
